Reference: PubChem BioAssay (Tox21)
Where “and” joins values, the source holds several entries; their conditions need not be identical. Equal entries are not always repeated. Inconclusive results are not listed. Where a call stands in place of a potency, no number is given. Calls of active or inactive are those of the source. Unless noted, the call rests on the fitted dose curve; in most records, active means well fitted curve in the direction sought with a large enough effect in the repeat runs; inconclusive means weak or mixed curves; inactive means no such curve, though single readings can be large; an effect the other way counts as inactive or inconclusive.

Columns and labels:
[1] = qHTS assay to identify small molecule antagonists of the thyroid receptor (TR) signaling pathway (AID 743065); details: GH3.TRE-Luc, T3-stimulated luciferase inhibition, 23.5 h; series mostly up to 70.3 µM; further: nearly all actives have a fitted effect of over 55% in size; further: potency means the concentration at half of the fitted maximal effect
Outline: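 GH3.TRE-Luc rat pituitary cells carrying two TR response elements driving luciferase were plated for 4 h, given compound plus 1 nM T3 (final), and incubated 23.5 h at 37 C. ONE-Glo luminescence measured reporter inhibition; CellTiter-Fluor fluorescence tracked cytotoxicity.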

[2] = system: thyroid hormone receptor (rat, GH3 cells); experiment: qHTS assay to identify small molecule agonists of the thyroid receptor (TR) signaling pathway (AID 743066; calls by dose curve); details: GH3.TRE-Luc cells, TR agonist luciferase, 24 h; series mostly up to 83.9 µM
[3] = qHTS assay to identify small molecule antagonists of the estrogen receptor alpha (ER-alpha) signaling pathway - cell viability counter screen (AID 743074; calls by dose curve;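 further: HEK293 cells carrying ER-alpha-UAS-bla reporter stimulated with 17beta-estradiol; nearly all actives have a fitted effect of over 45% in size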); details: ERalpha-bla HEK293 viability, CellTiter-Glo luminescence, 18 h; series mostly up to 69.4 µM
[4] = qHTS assay to identify small molecule antagonists of the estrogen receptor alpha (ER-alpha) signaling pathway using the BG1 cell line - cell viability counter screen (AID 743081); details: BG1Luc4E2 viability, CellTiter-Fluor, 22 h; series mostly up to 70.3 µM;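 further: compound given together with 17beta-estradiol as the ER stimulus; nearly all actives have a fitted effect of over 45% in size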
[5] = target: Aromatase (Homo sapiens) (UniProt P11511); experiment: qHTS assay to identify aromatase inhibitors (AID 743083); details: MCF-7 aro ERE, testosterone-driven ERE luciferase, 24 h; series mostly up to 70.3 µM; further: nearly all actives have a fitted effect of over 55% in size
Chain of Aromatase (Homo sapiens) (P11511 whole entry, looked up): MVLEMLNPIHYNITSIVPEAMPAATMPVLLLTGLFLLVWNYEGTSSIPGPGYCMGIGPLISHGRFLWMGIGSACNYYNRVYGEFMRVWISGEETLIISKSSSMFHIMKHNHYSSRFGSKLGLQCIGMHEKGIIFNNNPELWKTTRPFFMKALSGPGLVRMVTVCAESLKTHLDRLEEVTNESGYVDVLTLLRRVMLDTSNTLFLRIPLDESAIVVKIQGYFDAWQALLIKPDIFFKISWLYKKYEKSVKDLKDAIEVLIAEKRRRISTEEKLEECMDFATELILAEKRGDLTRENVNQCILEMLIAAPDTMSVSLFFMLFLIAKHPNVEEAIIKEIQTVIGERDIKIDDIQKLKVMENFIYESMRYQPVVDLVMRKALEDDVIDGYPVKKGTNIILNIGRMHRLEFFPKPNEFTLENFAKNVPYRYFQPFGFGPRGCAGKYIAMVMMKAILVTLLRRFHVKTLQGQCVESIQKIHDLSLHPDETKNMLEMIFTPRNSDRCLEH

[6] = qHTS assay to identify aromatase inhibitors - cell viability counter screen (AID 743084); details: MCF-7 aro ERE viability, CellTiter-Fluor, 24 h; series mostly up to 70.3 µM;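 further: cells stimulated with testosterone during compound exposure; nearly all actives have a fitted effect of over 55% in size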
[7] = target: Estrogen receptor (Homo sapiens) (UniProt P03372); experiment: qHTS assay to identify small molecule agonists of the estrogen receptor alpha (ER-alpha) signaling pathway (AID 743075; calls by dose curve;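 further: HEK293 GripTite cells with ER-alpha and UAS-driven beta-lactamase reporter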; further: potency means the concentration at half of the fitted maximal effect); details: HEK293 ER-alpha-UAS-bla, beta-lactamase FRET ratio, 18 h; series mostly up to 70.1 µM
Chain of Estrogen receptor (Homo sapiens) (P03372 whole entry, looked up): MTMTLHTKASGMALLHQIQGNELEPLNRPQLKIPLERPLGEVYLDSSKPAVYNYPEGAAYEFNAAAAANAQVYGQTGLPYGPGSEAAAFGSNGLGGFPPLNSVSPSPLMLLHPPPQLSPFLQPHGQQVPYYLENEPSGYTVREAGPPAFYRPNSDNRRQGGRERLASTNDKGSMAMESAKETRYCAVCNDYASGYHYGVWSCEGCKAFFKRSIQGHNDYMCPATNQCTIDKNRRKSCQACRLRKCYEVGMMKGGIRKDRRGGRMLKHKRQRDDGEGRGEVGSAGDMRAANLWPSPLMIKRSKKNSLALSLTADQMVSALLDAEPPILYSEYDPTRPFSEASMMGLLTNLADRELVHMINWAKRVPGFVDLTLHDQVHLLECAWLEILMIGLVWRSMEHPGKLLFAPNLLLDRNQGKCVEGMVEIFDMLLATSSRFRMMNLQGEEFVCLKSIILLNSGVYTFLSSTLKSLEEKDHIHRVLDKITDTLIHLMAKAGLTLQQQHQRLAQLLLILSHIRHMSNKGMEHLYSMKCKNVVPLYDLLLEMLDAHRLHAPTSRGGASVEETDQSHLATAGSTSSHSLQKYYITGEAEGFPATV

[8] = qHTS assay to identify small molecule antagonists of the estrogen receptor alpha (ER-alpha) signaling pathway using the BG1 cell line (AID 743080; calls by dose curve;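 further: BG1 cells stimulated with 17beta-estradiol alongside compound; nearly all actives have a fitted effect of over 25% in size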; further: potency means the concentration at half of the fitted maximal effect); details: BG1Luc4E2 ERE-luciferase antagonist mode, luminescence; series mostly up to 70.3 µM
Outline: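 Seeding, 24 h rest, compound transfer from DMSO, 17beta-estradiol addition, 21.5 h incubation, CellTiter-Fluor (30 min, 37 C), then ONE-Glo (30 min, room temperature): this sequence was run on BG1-Luc-4E2 reporter cells.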

[9] = target: Estrogen receptor (Homo sapiens) (UniProt P03372); experiment: qHTS assay to identify small molecule agonists of the estrogen receptor alpha (ER-alpha) signaling pathway using the BG1 cell line (AID 743079); details: BG1Luc4E2 cells, ERE-luciferase agonist, 22 h; activation: at 70.3 µM (top of the series); further: nearly all actives have a fitted effect of over 20% in size; further: potency means the concentration at half of the fitted maximal effect

## c1cnc2c(n1)CCCC2
[1]
  Potency: inactive
[2]
  outcome: inactive
[3]
  Potency: inactive
[4]
  Potency: inactive
[5]
  Potency: inactive
[6]
  Potency: inactive

## CC1=CC(=O)CC(C)(C)C1(O)/C=C/C(C)=C\C(=O)O (stereo not given)
[1]
  Potency: inactive
[2]
  outcome: inactive
[3]
  Potency: inactive
[4]
  Potency: inactive
[5]
  Potency: inactive
[6]
  Potency: inactive

## CCC(C)(C)C1CCC(O)CC1 (stereo not given)
[1]
  Potency: inactive
[2]
  outcome: inactive
[3]
  Potency: inactive
[7]
  Potency: inactive
[8]
  Potency: inactive
[4]
  Potency: inactive
[5]
  Potency: inactive
[6]
  Potency: inactive

## CCCCC(CC)CNCC(CC)CCCC (stereo not given)
[1]
  Potency: inactive
[2]
  outcome: inactive
[3]
  Potency: inactive
[4]
  Potency: inactive

## CCCCCCCCCOC(C)=O
[1]
  Potency: inactive
[2]
  outcome: inactive
[3]
  Potency: inactive
[7]
  Potency: inactive
[9]
  Potency: inactive
[8]
  Potency: inactive
[4]
  Potency: inactive
[5]
  Potency: inactive
[6]
  Potency: inactive

## O=S(=O)(c1ccccc1)c1ccc(Cl)cc1
[1]
  Potency: inactive
[2]
  outcome: inactive
[3]
  Potency: inactive
[7]
  Potency: inactive
[8]
  Potency: 68.6 µM (active)
[4]
  Potency: inactive
[5]
  Potency: inactive
[6]
  Potency: inactive

## CCCCCCCCCCCC[N+](C)(C)CC(=O)[O-]
[1]
  Potency: 54.5 µM (active)
[2]
  outcome: inactive
[3]
  Potency: inactive
[7]
  Potency: inactive
[9]
  Potency: inactive
[8]
  Potency: inactive
[4]
  Potency: inactive
[5]
  Potency: inactive
[6]
  Potency: inactive

## CCCOC(=O)c1ccc(N)cc1
[1]
  Potency: inactive
[2]
  outcome: inactive
[3]
  Potency: inactive
[7]
  Potency: inactive
[4]
  Potency: inactive
[5]
  Potency: inactive
[6]
  Potency: inactive

## Brc1cc(-c2ccc(Br)c(Br)c2Br)cc(Br)c1Br
[1]
  Potency: 26.9 µM (active)
[2]
  outcome: inactive
[3]
  Potency: inactive
[7]
  Potency: inactive
[9]
  Potency: inactive
[8]
  Potency: inactive
[4]
  Potency: inactive
[5]
  Potency: inactive
[6]
  Potency: inactive

## N#C/C(=C1/SC[C@@H](c2ccc(Cl)cc2Cl)S1)n1ccnc1
[1]
  Potency: 21.1 µM (active) and 13.3 µM (active)
[2]
  outcome: inactive
[3]
  Potency: inactive
[4]
  Potency: inactive

## CCCCC(=O)O[C@]1(C(=O)CO)[C@@H](C)C[C@H]2[C@@H]3CCC4=CC(=O)C=C[C@]4(C)[C@@]3(F)[C@@H](O)C[C@@]21C
[1]
  Potency: 61.1 µM (active)
[2]
  outcome: inactive
[3]
  Potency: inactive
[7]
  Potency: inactive
[4]
  Potency: inactive
[5]
  Potency: inactive
[6]
  Potency: inactive

## CCCC(=O)O[C@]1(C(=O)COC(=O)CC)CC[C@H]2[C@@H]3CCC4=CC(=O)CC[C@]4(C)[C@H]3[C@@H](O)C[C@@]21C
[1]
  Potency: inactive
[2]
  outcome: inactive
[3]
  Potency: inactive
[7]
  Potency: inactive
[4]
  Potency: inactive
[5]
  Potency: inactive
[6]
  Potency: inactive

## O=S1OCCO1
[1]
  Potency: inactive
[2]
  outcome: inactive
[3]
  Potency: inactive
[7]
  Potency: inactive
[9]
  Potency: inactive
[8]
  Potency: inactive
[4]
  Potency: inactive
[5]
  Potency: inactive
[6]
  Potency: inactive

## O=C(O)C(Cc1cc(I)c(O)c(I)c1)c1ccccc1 (stereo not given)
[1]
  Potency: inactive
[2]
  outcome: inactive
[3]
  Potency: inactive
[7]
  Potency: inactive
[8]
  Potency: inactive
[4]
  Potency: inactive
[5]
  Potency: inactive
[6]
  Potency: inactive

## O=C(O)c1cccnc1C(=O)O
[1]
  Potency: inactive
[2]
  outcome: inactive
[3]
  Potency: inactive
[7]
  Potency: inactive
[9]
  Potency: inactive
[8]
  Potency: inactive
[4]
  Potency: inactive
[5]
  Potency: inactive
[6]
  Potency: inactive

## CCCCC(=O)O[C@]1(C(=O)CO)CC[C@H]2[C@@H]3CCC4=CC(=O)CC[C@]4(C)[C@H]3[C@@H](O)C[C@@]21C
[1]
  Potency: inactive
[2]
  outcome: inactive
[3]
  Potency: inactive
[9]
  Potency: inactive
[4]
  Potency: inactive
[5]
  Potency: inactive
[6]
  Potency: inactive

## Oc1ccc(Nc2ccccc2)cc1
[1]
  Potency: 43.3 µM (active)
[2]
  outcome: inactive
[3]
  Potency: inactive
[7]
  Potency: 55 µM [activator] (active)
[9]
  Potency: 30.6 µM (active)
[8]
  Potency: inactive
[4]
  Potency: inactive
[5]
  Potency: inactive
[6]
  Potency: inactive

## CN1C(=O)CC(C)(c2ccccc2)C1=O (stereo not given)
[1]
  Potency: inactive
[2]
  outcome: inactive
[3]
  Potency: inactive
[7]
  Potency: inactive
[9]
  Potency: inactive
[8]
  Potency: inactive
[4]
  Potency: inactive
[5]
  Potency: inactive
[6]
  Potency: inactive

## O=C(CCCCCCC(=O)Nc1ccccc1)NO
[1]
  Potency: 2.11 µM (active) and 2.66 µM (active)
[2]
  outcome: inactive
[3]
  Potency: inactive
[7]
  Potency: inactive
[8]
  Potency: 5.96 µM (active) and 4.22 µM (active)
[4]
  Potency: inactive

## COCc1c(C(C)C)nc(C(C)C)c(/C=C/[C@@H](O)C[C@@H](O)CC(=O)O)c1-c1ccc(F)cc1
[1]
  Potency: 11.9 µM (active)
[2]
  outcome: inactive
[3]
  Potency: inactive
[9]
  Potency: 11.9 µM (active)
[4]
  Potency: inactive
[6]
  Potency: inactive

## CCCCCCCCSCCO
[1]
  Potency: inactive
[2]
  outcome: inactive
[3]
  Potency: inactive
[4]
  Potency: inactive
[5]
  Potency: inactive
[6]
  Potency: inactive

## CC1C2CC(CC2C2CCCC(O)C2)C1(C)C (stereo not given)
[1]
  Potency: inactive
[2]
  outcome: inactive
[3]
  Potency: inactive
[4]
  Potency: inactive

## OC/C(Br)=C(\Br)CO
[1]
  Potency: inactive
[2]
  outcome: inactive
[3]
  Potency: inactive
[7]
  Potency: inactive
[8]
  Potency: inactive
[4]
  Potency: inactive
[5]
  Potency: inactive
[6]
  Potency: inactive

## CC(C)CCCC(=O)O
[1]
  Potency: inactive
[2]
  outcome: inactive
[3]
  Potency: inactive
[7]
  Potency: inactive
[9]
  Potency: inactive
[8]
  Potency: inactive
[4]
  Potency: inactive
[5]
  Potency: inactive
[6]
  Potency: inactive

## Cc1nc2ccccc2s1
[1]
  Potency: inactive
[2]
  outcome: inactive
[3]
  Potency: inactive
[7]
  Potency: inactive
[9]
  Potency: inactive
[8]
  Potency: inactive
[4]
  Potency: inactive
[5]
  Potency: inactive
[6]
  Potency: inactive

## CCCCCCOC(=O)CCCCCCCC(=O)OCCCCCC
[1]
  Potency: inactive
[2]
  outcome: inactive
[3]
  Potency: inactive
[4]
  Potency: inactive

## O=C(C(=O)c1ccccc1)c1ccccc1
[1]
  Potency: inactive
[2]
  outcome: inactive
[3]
  Potency: inactive
[4]
  Potency: inactive

## CC(C)c1nnc2ccc(-c3ocnc3-c3cc(F)ccc3F)cn12
[1]
  Potency: inactive
[2]
  outcome: inactive
[3]
  Potency: inactive
[7]
  Potency: inactive
[8]
  Potency: 54.5 µM (active)
[4]
  Potency: inactive
[5]
  Potency: inactive
[6]
  Potency: inactive

## CCOC(=O)c1ccccc1OC
[1]
  Potency: inactive
[2]
  outcome: inactive
[3]
  Potency: inactive
[4]
  Potency: inactive
[5]
  Potency: inactive
[6]
  Potency: inactive

## Cc1ccc(S(=O)(=O)NC2CCCCC2)cc1
[1]
  Potency: inactive
[2]
  outcome: inactive
[3]
  Potency: inactive
[7]
  Potency: inactive
[8]
  Potency: 68.1 µM (active)
[4]
  Potency: inactive
[5]
  Potency: inactive

## CCOC(=O)c1ccccc1C
[1]
  Potency: inactive
[2]
  outcome: inactive
[3]
  Potency: inactive
[7]
  Potency: inactive
[9]
  Potency: inactive
[8]
  Potency: inactive
[4]
  Potency: inactive
[5]
  Potency: inactive
[6]
  Potency: inactive

## C[N+]1(C)CCC(=C(c2ccccc2)c2ccccc2)CC1
[1]
  Potency: inactive
[2]
  outcome: inactive
[3]
  Potency: inactive
[4]
  Potency: inactive
[5]
  Potency: inactive
[6]
  Potency: inactive

## O=C(O)c1ccc(CO)o1
[1]
  Potency: inactive
[2]
  outcome: inactive
[3]
  Potency: inactive
[4]
  Potency: inactive
[5]
  Potency: inactive
[6]
  Potency: inactive

## COCCOC
[1]
  Potency: inactive
[2]
  outcome: inactive
[3]
  Potency: inactive
[4]
  Potency: inactive

## Nc1ccc(S(=O)(=O)O)cc1
[1]
  Potency: inactive
[2]
  outcome: inactive
[3]
  Potency: inactive
[7]
  Potency: inactive
[9]
  Potency: 38.8 µM (active)
[8]
  Potency: inactive
[4]
  Potency: inactive
[5]
  Potency: inactive
[6]
  Potency: inactive

## C[N+](C)(C)CCOC(N)=O
[1]
  Potency: inactive
[2]
  outcome: inactive
[3]
  Potency: inactive
[4]
  Potency: inactive
[5]
  Potency: inactive
[6]
  Potency: inactive

## CN(C(=O)C(Cl)Cl)c1ccc(OC(=O)c2ccco2)cc1
[1]
  Potency: inactive
[2]
  outcome: inactive
[3]
  Potency: inactive
[4]
  Potency: inactive
[5]
  Potency: inactive
[6]
  Potency: inactive

## CCCCCCCC/C=C\CCCCCCCC(=O)OC(CO)CO
[1]
  Potency: inactive
[2]
  outcome: inactive
[3]
  Potency: inactive
[4]
  Potency: inactive
[5]
  Potency: inactive
[6]
  Potency: inactive

## C/C=C(\C)C(=O)OCCC(C)CCC=C(C)C (stereo not given)
[1]
  Potency: inactive
[2]
  outcome: inactive
[3]
  Potency: inactive
[4]
  Potency: inactive
[6]
  Potency: inactive

## CC(C)CCCCCOC(=O)CCCCC(=O)OCCCCCC(C)C
[1]
  Potency: inactive
[2]
  outcome: inactive
[3]
  Potency: inactive
[4]
  Potency: inactive
[5]
  Potency: inactive
[6]
  Potency: inactive

## C[Si]1(C)O[Si](C)(C)O[Si](C)(C)O1
[1]
  Potency: inactive
[2]
  outcome: inactive
[4]
  Potency: inactive
[5]
  Potency: inactive
[6]
  Potency: inactive

## COC(=O)Nc1nc2ccc(C(=O)c3cccs3)cc2[nH]1
[1]
  Potency: 0.237 µM (active)
[2]
  outcome: inactive
[4]
  Potency: inactive
[5]
  Potency: inactive
[6]
  Potency: inactive
